Source: the supplement of paper PMC8975748
Structures can show the parent of a compound that is named as a salt.

Tested on: Saccharomyces cerevisiae BY4741 SeMeCo community
Experiment: z-score of subpopulation abundance vs DMSO median, subpopulation auxotrophic for LUM; higher = larger share of this subpopulation than in DMSO controls
Details: 10 µM; 24 h; SM minimal medium; subpopulation (auxotrophy): LUM
Experimental: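 Fluorescent four-plasmid SeMeCo (self-establishing metabolically cooperating S. cerevisiae BY4741 community; plasmids pH-mRuby2, pL-mWasabi, pU-eCFP, pM-TagRFP657) was grown 24 h in minimal SM medium with each Selleck FDA-approved drug at 10 µM in 384-well plates. Cells were fixed and imaged by high-content confocal microscopy. For each auxotrophic subpopulation (and the prototroph), a z-score gives the deviation from the DMSO vehicle-control population median.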

| Structure (SMILES) | z-score of subpopulation abundance |
| --- | --- |
| C=CN1CCCC1=O.II [Povidone iodine] | 0.83 |
| CC(=O)OCC1=C(C(=O)O)N2C(=O)C(N)C2SC1 (stereo not given) [7-Aminocephalosporanic acid] | -0.51 |
| C=C(C)[C@H]1Cc2c(ccc3c2O[C@@H]2COc4cc(OC)c(OC)cc4[C@@H]2C3=O)O1 [Rotenone (Barbasco)] | -0.01 |
| CC[C@@]1(O)C(=O)OCc2c1cc1n(c2=O)Cc2cc3ccccc3nc2-1 [Camptothecin] | -0.25 |
| CN(C)[C@@H]1C(=O)C(C(N)=O)=C(O)[C@@]2(O)C(=O)C3=C(O)c4c(O)cccc4[C@@](C)(O)[C@H]3[C@H](O)[C@@H]12 [Oxytetracycline Dihydrate] | 0.01 |
| CN1C(=O)COc2c(C(=O)NC3CN4CCC3CC4)cc(Cl)cc21 (stereo not given) [Azasetron HCl] | -0.38 |
| C=C[C@H]1CN2CC[C@H]1C[C@H]2[C@H](O)c1ccnc2ccccc12 [Cinchonidine] | 0.19 |
| CCN(CC)CCOC(=O)C(O)(c1ccccc1)c1ccccc1 [Benactyzine hydrochloride] | -0.06 |
| NC(=O)CN1CCCC1=O [Piracetam] | 2.09 |
| NCC(O)c1ccc(O)cc1 (racemic) [(+,-)-Octopamine HCl] | 0.58 |
| Nc1ccncc1 [4-Aminopyridine] | 0.34 |
| C[N+]1(C)[C@@H]2C[C@@H](OC(=O)[C@H](CO)c3ccccc3)C[C@H]1[C@@H]1O[C@@H]12 [Methscopolamine] | 0.43 |
| Oc1cc(Cl)ccc1Oc1ccc(Cl)cc1Cl [Triclosan] | 0.02 |
| CC[C@@H](C(N)=O)N1CCCC1=O [Levetiracetam] | -0.55 |
| C[N+]12CCC(CC1)C(OC(=O)C(O)(c1ccccc1)c1ccccc1)C2 (stereo not given) [Clidinium Bromide] | -0.9 |
| CC(C)=CCOc1c2occc2cc2ccc(=O)oc12 [Imperatorin] | 0.74 |
| COc1ccc2c3c([nH]c2c1)C(C)=NCC3 [Harmaline] | -4.96 |
| COc1ccc2c(c1)[C@]13CCCC[C@@H]1[C@H](C2)N(C)CC3 [Dextromethorphan hydrobromide hydrate] | -0.51 |
| N[C@@H]1C[C@H]1c1ccccc1 [Tranylcypromine (2-PCPA) HCl] | -0.84 |
| NCCc1c[nH]c2ccc(O)cc12 [Serotonin HCl] | -0.88 |

| Structure (SMILES) | z-score of subpopulation abundance |
| --- | --- |
| C=CCN1C[C@H](C(=O)N(CCCN(C)C)C(=O)NCC)C[C@@H]2c3cccc4[nH]cc(c34)C[C@H]21 [Cabergoline] | 0.18 |
| CNC1CC(N)C(O)C(OC2OC(CO)C(O)C3OC4(OC(C(N)CO)C(O)C(O)C4O)OC23)C1O (stereo not given) [Hygromycin B] | -0.17 |
| N#Cc1nn(-c2c(Cl)cc(C(F)(F)F)cc2Cl)c(N)c1[S+]([O-])C(F)(F)F (stereo not given) [Fipronil] | -0.72 |
| CCOC(=O)Nc1ccc(NCc2ccc(F)cc2)cc1N [Retigabine 2HCl] | -0.01 |
| CCN1CC2(OC(=O)c3ccccc3NC(C)=O)CCC(OC)C34C1C(CC23)C1(O)CC(OC)C2CC4C1(O)C2OC (stereo not given) [Lappaconitine] | 0.98 |
| CC(C)(O)C(Cl)(Cl)Cl [Chlorobutanol] | 0.26 |
| C[C@H]1O[C@H](O[C@H]2[C@H](O)[C@@H](O)[C@@H](O)[C@H](O)[C@@H]2O)[C@@H](N)C[C@@H]1NC(=N)C(=O)O [Kasugamycin hydrochloride] | 0.34 |
| CCCCCCCCCCCCCCCC[n+]1ccccc1 [Cetylpyridinium Chloride] | 7.62 |
| CC(C)N(CCC(C(N)=O)(c1ccccc1)c1ccccn1)C(C)C (stereo not given) [Disopyramide] | 0.92 |
| CC[C@H]1[C@@H]2C[C@H]3[C@@H]4N(C)c5ccccc5[C@]45C[C@@H]([C@@H]2[C@H]5O)N3[C@@H]1O [Ajmaline] | -0.35 |
| Nc1nc(N)nc(NC2CC2)n1 [Cyromazine] | 0.89 |
| CC1(C)SC2C(N)C(=O)N2C1C(=O)O (stereo not given) [6-Aminopenicillanic acid] | -0.93 |
| COc1ccc(C(CN(C)C)C2(O)CCCCC2)cc1 (stereo not given) [Venlafaxine HCl] | 1.02 |
| O=C(O[C@H]1C[N+]2(CCCOc3ccccc3)CCC1CC2)C(O)(c1cccs1)c1cccs1 [Aclidinium Bromide] | -0.16 |
| C#C[C@]1(O)C=C[C@H]2[C@@H]3CCC4=CC(=O)CC[C@@H]4[C@H]3CC[C@@]21CC [Gestodene] | 0.24 |
| COC(=O)C1=CCCN(C)C1 [Arecoline HBr] | 0.07 |
| CN(C)[C@@H]1C(=O)C(C(N)=O)=C(O)[C@@]2(O)C(=O)C3=C(O)c4c(O)cccc4[C@@](C)(O)[C@H]3[C@H](O)[C@@H]12 [Oxytetracycline (Terramycin)] | 0.18 |
| Oc1cccc2cccnc12 [8-Hydroxyquinoline] | -0.89 |
| CN1[C@@H]2C[C@@H](OC(=O)[C@H](CO)c3ccccc3)C[C@H]1[C@@H]1O[C@@H]12 [Scopolamine HBr trihydrate] | -0.33 |
| C[CH2][Hg][S]c1ccccc1C(=O)[O-].[Na+] [Thimerosal] | 21 |
